An excerpt weighted towards active compounds, which were near 2.3% of everything screened.
PDI inh: inhibitors of human PDI, primary screen, biochemical, turbidity, single point, plate reader; hit rate 0.052% among 350,000; Protein disulfide-isomerase (Homo sapiens), P07237; inhibition, % at 10 µM; PDI insulin aggregation turbidity, A650, 90 min;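 active = mean inhibition across replicates of 30% or more, whatever share of single replicates reach that level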
Target sequence (P07237 whole entry, looked up): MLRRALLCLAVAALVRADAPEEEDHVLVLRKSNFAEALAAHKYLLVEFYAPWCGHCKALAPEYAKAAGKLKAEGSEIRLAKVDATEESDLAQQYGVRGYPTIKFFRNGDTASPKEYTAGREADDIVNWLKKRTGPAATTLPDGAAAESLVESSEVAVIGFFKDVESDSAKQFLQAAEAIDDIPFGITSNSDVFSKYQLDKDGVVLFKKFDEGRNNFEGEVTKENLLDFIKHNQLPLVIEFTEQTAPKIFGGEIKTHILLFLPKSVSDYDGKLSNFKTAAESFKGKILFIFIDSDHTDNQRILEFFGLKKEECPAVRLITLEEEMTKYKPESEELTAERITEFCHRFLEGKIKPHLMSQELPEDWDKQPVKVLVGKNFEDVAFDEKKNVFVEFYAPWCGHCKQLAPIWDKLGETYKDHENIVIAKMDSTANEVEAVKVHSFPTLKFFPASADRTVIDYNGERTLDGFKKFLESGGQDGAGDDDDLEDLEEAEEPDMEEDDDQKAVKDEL
ERp5 inh: inhibitors of ERp5-driven insulin aggregation, primary screen, biochemical, turbidity, absorbance 650 nm, single point; Protein disulfide-isomerase A6 (Homo sapiens), Q15084; 90 min; inhibition, % at 9.99 µM; hit rate 0.05% among 350,000;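 active = mean replicate inhibition above about 25%, with every replicate also reaching it, limit read from the data, passing the limit was not always enough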
SIRT5 inh: SIRT5 desuccinylase inhibitors, primary screen, biochemical, fluorescence imaging, single point, set 5; AID 652115, 2013; NAD-dependent protein deacylase sirtuin-5, mitochondrial (Homo sapiens), Q9NXA8; Purified SirT5, succinyl-peptide AMC, trypsin-coupled fluorescence; inhibition, % at 15 µM; hit rate 1.1% among 330,000; in the data active = inhibition above about 15%
Rtt109 HAT inh: inhibitors of C. albicans Rtt109/Vps75 HAT, primary screen, biochemical, ThioGlo CoA-SH fluorescence, plate reader; hit rate 0.16% among 330,000; purified Rtt109/Vps75, 4 h; inhibition, % at 34.9 µM;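 active = inhibition of at least 50% in every replicate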
DENV2 CPE rescue: inhibitors of DENV2 cytopathic effect, primary screen, cell-based, plate reader, single concentration | DENV2-infected cells, cytopathic effect rescue | CPE inhibition, % at 9.99 µM | hit rate 1.7% among 350,000 | AID 651640, 2012; in the data active = CPE inhibition above about 20%, passing the limit was not always enough; tested in BHK-21 cells;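 also: 0% = median of neutral control wells and 100% = median of positive control wells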
Active calls of the source: *; ? = inconclusive; . = not tested or not shown; ! = not active in a repeat.

SMILES	PDI inh	ERp5 inh	SIRT5 inh	Rtt109 HAT inh	DENV2 CPE rescue
CN1C(=O)c2cc(NC(=O)c3ccc(F)cc3)ccc2OC[C@H]2O[C@@H](CC(=O)NCC3CCCCC3)CC[C@@H]21	.	-0.4	2.4	.	?
Oc1ccc(-c2nccc(-c3ccc(Cl)cc3Cl)n2)cc1	4.9	1.2	18.1*	26.8	2.5
CC1(C(=O)NS(=O)(=O)Cc2cccc(Cl)c2)CCN1C(=O)c1ccc(C2CCCCC2)cc1 (stereo not given)	-15.6	-4.5	.	.	89.8*
CCC(=O)N1C[C@H](C)[C@@H](OC)CN(C)C(=O)c2cc(NC(=O)Nc3cccc(F)c3)ccc2OC[C@@H]1C	.	2.5	5.3	.	-1.0
C[C@H]1CN([C@@H](C)CO)C(=O)CCCn2nncc2CO[C@H]1CN(C)S(=O)(=O)c1cccc(F)c1	3.8	-0.5	0.3	.	-4.3
COc1ccc(OC(=O)Cc2cccc3ccccc23)cc1	2.6	0.5	15.4*	12.1	-6.4
Cc1cc2c(=O)n(C)c(SCC(=O)Nc3cccc(F)c3)nc2s1	0.3	-0.6	-6.2	0.2	2.0
COc1ccc2c3c([nH]c2c1)[C@H](CO)N(Cc1ccccn1)CC31CCN(C(C)=O)CC1	.	-2.3	.	.	6.7
N#Cc1c(Cl)cccc1N1CCSCC1	.	1.5	-0.4	.	36.2*
C[C@@H]1CN([C@H](C)CO)S(=O)(=O)c2ccc(/C=C/c3ccccc3)cc2O[C@H]1CN(C)C(=O)Nc1cc(F)ccc1F	.	-2.3	23.3*	.	18.6
COC(=O)c1sc2ccccc2c1N	2.2	6.4	.	-13.7	-5.2
O=C(Nc1ccc2c(c1)[C@H]1C[C@@H](CC(=O)N3CCCCC3)O[C@H](CO)[C@H]1O2)NC1CCCC1	.	-0.8	-1.0	.	56.1*
CCS(=O)(=O)Nc1ccc2c(c1)C(=O)N(C)C[C@@H](OC)[C@@H](C)CN[C@H](C)CO2	.	4.3	-2.5	.	55.4*
COc1ccc(NC(=O)Nc2ccc3c(c2)C(=O)N([C@H](C)CO)C[C@@H](C)[C@@H](CN(C)C(=O)C2CCCCC2)OCCCC[C@H](C)O3)cc1	4.3	-3.5	16.8*!	.	45.5*!
CCc1noc(C)c1C(=O)NNC(=O)COc1ccc(C)cc1	-3.0	2.4	15.1*	-5.7	-8.4
CCCC(=O)N1C[C@@H]2[C@H](c3ccccc31)[C@@H](CO)N2C(=O)Nc1ccccc1	.	-3.4	6.6	.	-3.2
Cc1cnc(CNC(=O)C2CCC(=O)N(Cc3ccc(Cl)cc3)C2)[nH]1 (stereo not given)	-1.6	-1.8	-5.0	0.6	71.9*
O=C(Nc1ccccc1)NC1(c2cn(CC(=O)N3CCN(c4ccccc4)CC3)nn2)CCCCC1	.	-0.9	2.3	.	16.4
COc1ccc(NC(=O)N(C)C[C@H]2OCCCC[C@@H](C)Oc3ccc(NC(=O)Nc4ccc(F)cc4)cc3C(=O)N([C@@H](C)CO)C[C@H]2C)cc1	.	1.4	0.4	.	9.1
CC(=O)c1ccc2c3c(cc(C)c2c1)CCCC3	-3.4	4.9	.	10.2	24.8*
Cc1noc(C)c1S(=O)(=O)N(C)C[C@@H]1OCCCC[C@H](C)Oc2ccc(NC(=O)NC3CCCCC3)cc2C(=O)N([C@H](C)CO)C[C@H]1C	.	-0.3	7.2	.	?
O=C1Cc2ccccc2Sc2c(OCCN3CCCCC3)cccc21	13.3	.	.	55.0*	.
COc1ccc(S(=O)(=O)N2CCCCN3[C@H](CO)[C@@H](c4ccc(C#CC5CC5)cc4)[C@@H]3C2)cc1	.	0.2	19.8*	.	8.1
C[C@@H]1CCCCO[C@H](CN(C)C(=O)NC2CCCCC2)[C@H](C)CN([C@@H](C)CO)C(=O)c2cc(NC(=O)Nc3ccc4c(c3)OCO4)ccc2O1	.	-0.4	2.5	.	0.3
O=C(Nc1cc(F)ccc1F)N[C@@H]1CC[C@H](CCNC(=O)c2cnccn2)O[C@@H]1CO	.	0.9	-2.5	.	34.4*
SMILES	PDI inh	ERp5 inh	SIRT5 inh	Rtt109 HAT inh	DENV2 CPE rescue
O=C(Nc1ccc2c(c1)[C@@H]1C[C@@H](CC(=O)N3CCCCC3)O[C@@H](CO)[C@@H]1O2)NC1CCCC1	.	-0.4	0.3	.	10.0
COc1ccc(C(=O)N2C[C@@H]3[C@H](c4ccccc42)[C@H](CO)N3C(=O)NC(C)C)cc1	.	1.2	-3.8	.	26.8*
Cc1ccccc1CN1CCN(CC(=O)NC(C)c2ccccc2)CC1 (stereo not given)	5.1	6.4	.	5.0	27.2*
COc1ccc(C2CC(c3cccs3)=NN2C(=O)CN2CCCCC2)cc1 (stereo not given)	16.7	0.6	32.6*	-0.9	1.4
COc1cc(CCCN2C(=S)NC[C@H]2Cc2ccc(O)cc2)cc(OC)c1OC	23.2	-3.3	31.7*	-1.3	-9.2
COc1ccc(S(=O)(=O)Nc2ccc3c(c2)C(=O)N([C@H](C)CO)C[C@H](C)[C@H](CN(C)S(=O)(=O)c2ccc(F)cc2)OCCCC[C@H](C)O3)cc1	.	2.4	14.0	.	-2.0
C[C@@H]1CN([C@H](C)CO)C(=O)c2cccc(NS(=O)(=O)c3ccccc3)c2O[C@@H]1CN(C)S(=O)(=O)c1cn(C)cn1	.	-10.3	1.2	.	-1.2
C[C@H]1ON(c2ccccc2)[C@@H](c2ccccc2)[C@@H]1C(=O)N1C(=O)OC[C@@H]1c1ccccc1	.	0.0	0.0	.	14.6
C/C=C/c1ccc([C@H]2[C@@H](CO)N(CC3CCCC3)C23CN(C(=O)CC)C3)cc1	.	-3.4	5.6	.	28.8*
CCCN1C[C@H](C)[C@@H](OC)CN(C)C(=O)c2cc(NC(=O)c3ccc(F)cc3)ccc2OC[C@H]1C	.	5.8	7.8	.	47.3*
C[C@@H]1CN([C@@H](C)CO)S(=O)(=O)c2ccc(C#CCN(C)C)cc2O[C@@H]1CN(C)Cc1ccccc1F	.	3.5	3.5	.	44.7*
COc1ccc(NC(=O)N(C)C[C@H]2Oc3c(NC(=O)CCCCCC(=O)Nc4ccccc4N)cccc3C(=O)N([C@@H](C)CO)C[C@H]2C)cc1	.	6.2	.	.	33.6*
CCCCCN(C(=O)CCC(=O)OCC(=O)c1ccc(CCC)cc1)c1c(N)n(CCCC)c(=O)[nH]c1=O	0.5	-0.2	29.6*	3.0	10.2
O=C(C[C@H]1CC[C@@H]2[C@H](COC[C@@H](O)CN2C(=O)Nc2ccc(C(F)(F)F)cc2)O1)NCC1CC1	.	-3.0	1.1	.	-6.4
COc1ccc(OC)c(C2CC(=O)N3CN(c4cccc(Cl)c4)CSC3=C2C#N)c1 (stereo not given)	.	-10.2	6.3	-2.0	3.3
O=C(C[C@@H]1C=C[C@H](NC(=O)C2CC2)[C@H](CO)O1)NCc1ccccc1Cl	.	-2.6	7.0	.	0.2

High-throughput results: PubChem BioAssay, Broad Institute
